Screening data from PubChem BioAssay.
Shown are actives, neighbours in structure and some others; about 13% of the full set was active somewhere.
WT yeast gro inh: growth inhibition of WT yeast, mitochondrial fusion screen; mitochondrial fusion phenotypic screen, WT strain; inhibition, % at 10 µM; 2.1% of 190,000 active; AID 1362; in the data active means inhibition above about 58%; tested in S. cerevisiae
CHOP inh: blocks CHOP induction under ER stress | inhibition, % at 10 µM | 3.8% of 220,000 active | CHO-K1 CHOP-promoter luciferase, tunicamycin-induced, 15-18 h | AID 2732;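 active means compounds that reduced the stress-induced luciferase reporter signal by more than about 70% of percent inhibition, limit read from the data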
Lmaj promast: reduces viability of Leishmania major promastigotes. resazurin fluorescence viability. inhibition, % at 10 µM. 9% of 200,000 active. AID 1063; in the data active means inhibition above about 50%;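 further: promastigotes grown with compound for 44 hours at 28 °C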
RAM network inh: inhibitors of the yeast RAM network; S. cerevisiae dse1pr::URA3 reporter, 5-FOA growth OD615, 2 d; analog-sensitive cbk1-as2 kinase mutant strain; inhibition, % at 50 µM; 1.8% of 190,000 active; AID 868;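 active means inhibition above a set limit, 3 SD over mean compound inhibition, cut at about 8.4% in these data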;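 further: inhibition rescues growth on 5-FOA so higher OD means more RAM inhibition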
Each line names hits and unclear results; the compound was inactive in the other large screens.

CCCCCc1ccc(-c2ccc(/C=C/C(=O)O)cc2)nc1	none
COc1ccc(Cc2nnc(Nc3ccc4c(c3)OCCO4)[nH]c2=O)cc1	none
COc1ccc(/C=N/Nc2nc(-c3cccc(S(=O)(=O)N4CCCC4)c3)cs2)cc1OC	none
COc1ccc(/C=N\NC(=O)c2cc(O)c(O)c(O)c2)cc1CN1CCN(c2ccc(F)cc2)CC1	none
O=C(Nc1ccc(C(F)(F)F)cc1)c1cccnc1N1CCOCC1	none
CCCCCCc1cc2cc(C(N)=O)c(=N)oc2cc1O	WT yeast gro inh 82
C=CCn1c(COc2cccc(C)c2C)nnc1SCC(=O)N1CCN(c2ccccc2)CC1	CHOP inh 71
COc1ccc(C2CC(=O)C3=C(C2)Nc2ncnn2C3c2ccccc2)cc1 (stereo unspecified)	Lmaj promast 90.5
COC(=O)c1cc(OC)c(OC)cc1NCC(=O)Nc1cccc(C(F)(F)F)c1	Lmaj promast 73.9
O=C(Nc1ccccc1)Nc1ccccc1-n1ccnc1	Lmaj promast 80
CN(C1CCCCC1)S(=O)(=O)c1ccc(NC(=O)c2ccc(Br)o2)cc1	Lmaj promast 57
Cc1cc(S(=O)(=O)Nc2cccc(Cl)c2)c(C)s1	none
NS(=O)(=O)c1ccc(NC(=O)COC(=O)COc2cccc(C(F)(F)F)c2)cc1	none (no result: WT yeast gro inh, Lmaj promast, RAM network inh)
CCOC(=O)c1ccc(NC(=O)CC2S/C(=N/N=C/c3c[nH]c4ccccc34)NC2=O)cc1 (stereo unspecified)	Lmaj promast 62.4
COC(=O)Cc1[nH]n(-c2ccccc2)c(=O)c1C=Nc1ccc(C)cc1	none (no result: WT yeast gro inh, Lmaj promast, RAM network inh)
Nc1nc(Nc2cccc(F)c2)nc2ccccc12	Lmaj promast 89
Cc1cc(C)nc(N/N=C/c2sccc2C)n1	none
CC(=O)NC(c1ccco1)c1ccc2cccnc2c1O (stereo unspecified)	Lmaj promast 98.2 (no result: CHOP inh)
O=C(Oc1ccc2c(-c3ccccc3)cc(=O)oc2c1)C1CCCCC1	RAM network inh 9.3
Cc1nc(N2CCN(C)CC2)c2sc(=S)n(-c3ccccc3)c2n1	none
CC(C)Oc1ccc(C(=O)Nc2ccc(Cl)c(S(=O)(=O)Nc3ccc(Cl)cc3)c2)cc1	CHOP inh 70.8
COc1ccc(C2Nc3ccc4ccccc4c3-c3c2c(=O)oc2ccccc32)cc1 (stereo unspecified)	Lmaj promast 100
COC(=O)c1cccc(NC(=O)Nc2ccc(Cl)c(Cl)c2)c1	Lmaj promast 87
CC(C)C[C@H](NC(=O)c1nc[nH]c1C(=O)NCCCCCNC(=O)OC(C)(C)C)C(=O)OCc1ccccc1	RAM network inh 10
S=C(NC1CCCCC1)N1CCn2cccc2C1c1ccncc1 (stereo unspecified)	none
CCCCNC(=S)Nc1cc([N+](=O)[O-])ccc1C	Lmaj promast 74.2
COc1ccc(-c2cc(-c3ccc(OC)cc3)c(C#N)c(SC)n2)cc1	none
O=C(O)c1ccc(Nc2ncnc3scc(-c4ccccc4)c23)cc1	none
CCOc1cc(CNCCCN2CCOCC2)ccc1OCC(=O)Nc1cccc2ccccc12	Lmaj promast 100
CCOc1cc(NC(=S)NCCCN2CCOCC2)c(OCC)cc1NC(=O)c1cccc(C)c1	none
CCOC(=O)c1ccc(N=C2C(=S)N(c3ccc(C(=O)OCC)cc3)C(=N)N2/N=C/c2ccccc2)cc1	Lmaj promast 100.2
O=C(CC(C(=O)N1CCc2ccccc21)n1ccnc1)N1CCc2ccccc2C1 (stereo unspecified)	Lmaj promast 100.3
CCOc1ccc(NC(=S)Nc2ccc(C)c([N+](=O)[O-])c2)cc1	CHOP inh 70
CCc1nc(N2CCC(C)CC2)c2oc3ccccc3c2n1	WT yeast gro inh 73.4, CHOP inh 70.2
COc1ccc(-n2cc(C(=O)Nc3cc([N+](=O)[O-])ccc3OC)c3ccccc3c2=O)cc1	Lmaj promast 77
Cc1ccc(NC(=S)NCc2cccs2)c(C)c1	none
O=C(/C=C/c1cccc(Cl)c1)Nc1ncccn1	none
COc1cc(/C=C2/NC(=O)N(Cc3ccccc3F)C2=O)ccc1O	none
CCOc1cc(/C=C(/NC(C)=O)C(=O)O)cc(Cl)c1OCc1ccc(Br)cc1	none (no result: WT yeast gro inh, Lmaj promast, RAM network inh)
COc1ccc(-n2nc(C)cc2Nc2ccccc2C(=O)O)cc1	none (no result: WT yeast gro inh, Lmaj promast, RAM network inh)
COC(=O)c1ccc(SCC(=O)NC2CCCCC2)c([N+](=O)[O-])c1	none
COc1nc(N(C)S(=O)(=O)c2ccc(C)cc2)nc(C)c1Cl	CHOP inh 83
COc1ccc(CC(=O)n2nc(-c3ccccc3)nc2NCc2ccco2)cc1	RAM network inh 10
O=C(O)CCC(=O)Nc1ccc(C(=O)OC2CCCCC2)cc1	none
O=S(=O)(NC1CC1)c1ccc(S(=O)(=O)N(Cc2ccccn2)C2CC2)cc1	none (no result: WT yeast gro inh, Lmaj promast, RAM network inh)
Cc1ccccc1-n1c(SCC(=O)N2CCN(c3ccccc3)CC2)nnc1-c1ccncc1	Lmaj promast 62
Cc1ccc(-c2cc(C(=O)N3N=C(C(F)F)CC3(O)C(F)F)c3ccccc3n2)cc1C (stereo unspecified)	WT yeast gro inh 92.1, Lmaj promast 60.6
Cc1ccc2nc(NC(=O)CCNS(=O)(=O)c3ccc(Br)s3)sc2c1	CHOP inh 71.2, Lmaj promast 97.9
O=C(NCc1ccc2c(c1)OCO2)c1ccc(CS(=O)(=O)c2ccc(Br)cc2)o1	CHOP inh 74.1
Cc1cc(NC(=O)CCN2CCC(C(N)=O)CC2)ccc1Br	Lmaj promast 82
O=C(N/N=C\C=C\c1ccc2c(c1)OCO2)C1COc2ccccc2O1 (stereo unspecified)	Lmaj promast 65.3
O=c1[nH]c(SCc2cccc(Cl)c2)nc2c1CCCC2	none
CC(=O)Nc1ccc(C(=O)n2cnc3cc(C)c(C)cc32)cc1	none
Cc1cc(C)cc(C(=O)NN2CCN(C)CC2)c1	none
CCOCCCNCC(=O)NCC1CCCCC1	none
CCCCCCCc1ccc(-c2ccc(O)cc2)nc1	WT yeast gro inh 74, CHOP inh 96
Cc1ccc(Nc2nnc(SCC(=O)Nc3ccccc3[N+](=O)[O-])s2)cc1	none
CCOC(=O)C[N+]1(C)CCN(C(C)=O)CC1	none
CCn1c(O)c(/C=N/N=C/c2ccccc2)c2ccc(C3=NNC(=O)CC3)cc21	Lmaj promast 89
CC(C)(C)c1cc(NC(=O)CCl)n(-c2ccccc2)n1	none (no result: WT yeast gro inh, Lmaj promast, RAM network inh)
COc1ccc(CNCCC(c2ccc(F)cc2)c2ccc(OC(C)C)cc2)cc1OC (stereo unspecified)	CHOP inh 82 (no result: WT yeast gro inh, Lmaj promast, RAM network inh)
